Source: PubChem BioAssay (Tox21)
Records with an inconclusive call do not appear. Entries that show only a call come without a potency. Values without a mark were called inactive. Activity calls are given as the source filed them. Calls follow the shape of the dose curve; as a rule, active = well fitted cell-killing curve with a large enough effect in the repeat runs; inconclusive = weak or mixed curves, or effect the other way; inactive = no such curve, though single readings can be large or run the other way.

Experiment: Caspase-3/7 induction in CHO-K1 cells by small molecules, qHTS cell viability counter screen (AID 1346979); also: nearly all actives have a fitted effect of over 35% in size
Conditions: CellTiter-Fluor fluorescence, 17 h; series mostly up to 92.4 µM
From the text: National Center for Advancing Translational Sciences [NCATS]
NIH Chemical Genomics Center [NCGC]
U.S. Environmental Protection Agency [EPA]
National Institutes of Environmental Health Sciences [NIEHS]
National Toxicology Program [NTP]
U.S. Food and Drug Administration [FDA]
Apoptosis is a process of programmed cell death and plays a central role in the development of multicellular organisms. It is a highly regulated process and induces cell death by activating caspases, which are the members of cysteine aspartic acid-specific protease (caspase) family. Caspases involved in apoptosis are classified by their mechanism of action as initiator caspases (caspase-2, -8, -9 and -10) and executioner caspases (caspase-3, -6, and -7). Inhibition of apoptosis results in number of cancers, autoimmune diseases, inflammatory diseases and viral infection. To identify small molecule compounds that induce apoptosis, a homogeneous, luminescent Caspase-Glo 3/7 assay was used. Wild type CHO-K1 cells were used to screen Tox21 libraries for identifying caspase-3/7 activity inducers. Also cytotoxicity of the compounds was tested in parallel by measuring the cell viability using CellTiter-Fluor assay system in the same wells.
Tox21 Assay Protocol Summary:
CHO-K1 cells were dispensed at 1,500 per well in 5uL of culture medium into white solid bottom 1536-well plates (Corning Life Sciences, Corning, NY) using a Multidrop Combi (Thermo Scientific, Waltham, MA) dispenser. The assay plates were incubated at 37 C and 5% CO2 for 5hr, and then 23nL of compounds dissolved in DMSO and positive control were transferred using a Pintool station (Wako, San Diego, CA). The assay plates were incubated at 37C and 5% CO2 for 17hr. For cytotoxicity read, after 16hr incubation at 37C, 1uL CellTiter-Fluor reagent (Promega Corporation, Madison, WI) was added to each well of the assay plates using Flying Reagent Dispenser (FRD, Aurora Discovery, San Diego, CA). After 1hr incubation at 37C and 5% CO2, the fluorescence signal was quantified using a ViewLux plate reader (PerkinElmer, Shelton, CT).

Structure (SMILES)	Potency	activity change, negative = cytotoxicity
CCCCc1ccc2cccc(S(=O)(=O)O)c2c1	inactive	–
Cn1cnc2c(=O)[nH]c(N)nc21	inactive	–
C[C@H](O)C(=O)Nc1c(I)c(C(=O)NC(CO)CO)c(I)c(C(=O)NC(CO)CO)c1I	inactive	–
CC(C)CCOC(=O)CC(C)C	inactive	–
CC(=O)OC(C)(C)C	inactive	–
CC(C)CCCCCCN	inactive	–
CNc1ncnc2nc[nH]c12	inactive	–
Cc1nc(-c2ccc(OCC(C)C)c(C#N)c2)sc1C(=O)O	inactive	–
c1ccc(CCCc2ccccn2)cc1	inactive	–
Cc1ccccc1Br	inactive	–
CC1(C)SC(C)(C)SC(C)(C)S1	inactive	–
CC1(C)OC(=O)Nc2ccc(Br)cc21	inactive	–
N#CCc1ccccc1[N+](=O)[O-]	inactive	–
C=CCOCC(O)CS(=O)(=O)O (stereo not given)	inactive	–
CCCOc1ccccc1-c1nc2n[nH]nc2c(=O)[nH]1	inactive	–
CC(C)[N+](C)(C)CC(O)COc1cccc2ccccc12 (stereo not given)	inactive	–
CC12CCC(CC1=O)C2(C)C (stereo not given)	inactive	–
CO	inactive	–
C1=C\CC/C=C\CC/C=C\CC/1	inactive	–
CN(C)CCn1nnnc1SCC1=C(C(=O)O)N2C(=O)[C@@H](NC(=O)Cc3csc(N)n3)[C@H]2SC1	inactive	–

Structure (SMILES)	Potency	activity change, negative = cytotoxicity
O=S(=O)(O)c1ccccc1O	inactive	–
COc1cccc(OC)c1	inactive	–
CCCCCOC(=O)Nc1nc(=O)n([C@@H]2O[C@H](C)[C@@H](O)[C@H]2O)cc1F	inactive	–
C=C(C)C(=O)OCCCCCCCCCCCCCCCCCC	–	-0.104% [at 19 µM]
NS(=O)(=O)c1cc2c(cc1Cl)NC(CSCc1ccccc1)=NS2(=O)=O	inactive	–
CC(C)N1C(=O)c2ccccc2C1=O	inactive	–
CCCCCCCCCCC1CO1 (stereo not given)	inactive	–
O=S(=O)(c1cccc2cnccc12)N1CCCNCC1	inactive	–
CCCCOCC(C)OCC(C)O (stereo not given)	inactive	–
O=C1OC(=O)c2cc([N+](=O)[O-])ccc21	inactive	–
OCCN1C[C@H](O)[C@@H](O)[C@H](O)[C@H]1CO	inactive	–
CC(C)(O)Cc1ccccc1	inactive	–
NC(=O)Nc1nc2ccccc2[nH]1	inactive	–
NS(=O)(=O)c1cc2c(cc1C(F)(F)F)NC(Cc1ccccc1)NS2(=O)=O (stereo not given)	inactive	–
CC(C)=CCC/C(C)=C/C(=O)O	inactive	–
Cc1c(F)cc2c(=O)c(C(=O)O)cn3c2c1CCC3C (stereo not given)	inactive	–
CC(C)(C)CC(C)(C)N	inactive	–
COC(=O)CCCCCCCCC(=O)OC	inactive	–
C1C2OC2C2C1C1CC2C2OC12 (stereo not given)	inactive	–
CC(C)c1cccc(O)c1	inactive	–
